Measured values taken from the supplement of paper PMC11732987, “Enantioselective OTUD7B fragment discovery through chemoproteomics screening and high-throughput optimisation” (Communications Chemistry, 2025).

How the values were obtained:
Assay in all cases: log2 ratio of Biotin-Ahx-Ub-VS probe labelling (fragment/DMSO); higher = less target engagement (more negative = stronger competition), active = hit call of the paper (q ≤ 0.05, log2 ratio ≤ -1)
Settings in all cases: compound concentration: 200 uM; treatment time: 3 h
USP19 = target: T1, USP19 (UniProt O94966)
T1 sequence (whole entry): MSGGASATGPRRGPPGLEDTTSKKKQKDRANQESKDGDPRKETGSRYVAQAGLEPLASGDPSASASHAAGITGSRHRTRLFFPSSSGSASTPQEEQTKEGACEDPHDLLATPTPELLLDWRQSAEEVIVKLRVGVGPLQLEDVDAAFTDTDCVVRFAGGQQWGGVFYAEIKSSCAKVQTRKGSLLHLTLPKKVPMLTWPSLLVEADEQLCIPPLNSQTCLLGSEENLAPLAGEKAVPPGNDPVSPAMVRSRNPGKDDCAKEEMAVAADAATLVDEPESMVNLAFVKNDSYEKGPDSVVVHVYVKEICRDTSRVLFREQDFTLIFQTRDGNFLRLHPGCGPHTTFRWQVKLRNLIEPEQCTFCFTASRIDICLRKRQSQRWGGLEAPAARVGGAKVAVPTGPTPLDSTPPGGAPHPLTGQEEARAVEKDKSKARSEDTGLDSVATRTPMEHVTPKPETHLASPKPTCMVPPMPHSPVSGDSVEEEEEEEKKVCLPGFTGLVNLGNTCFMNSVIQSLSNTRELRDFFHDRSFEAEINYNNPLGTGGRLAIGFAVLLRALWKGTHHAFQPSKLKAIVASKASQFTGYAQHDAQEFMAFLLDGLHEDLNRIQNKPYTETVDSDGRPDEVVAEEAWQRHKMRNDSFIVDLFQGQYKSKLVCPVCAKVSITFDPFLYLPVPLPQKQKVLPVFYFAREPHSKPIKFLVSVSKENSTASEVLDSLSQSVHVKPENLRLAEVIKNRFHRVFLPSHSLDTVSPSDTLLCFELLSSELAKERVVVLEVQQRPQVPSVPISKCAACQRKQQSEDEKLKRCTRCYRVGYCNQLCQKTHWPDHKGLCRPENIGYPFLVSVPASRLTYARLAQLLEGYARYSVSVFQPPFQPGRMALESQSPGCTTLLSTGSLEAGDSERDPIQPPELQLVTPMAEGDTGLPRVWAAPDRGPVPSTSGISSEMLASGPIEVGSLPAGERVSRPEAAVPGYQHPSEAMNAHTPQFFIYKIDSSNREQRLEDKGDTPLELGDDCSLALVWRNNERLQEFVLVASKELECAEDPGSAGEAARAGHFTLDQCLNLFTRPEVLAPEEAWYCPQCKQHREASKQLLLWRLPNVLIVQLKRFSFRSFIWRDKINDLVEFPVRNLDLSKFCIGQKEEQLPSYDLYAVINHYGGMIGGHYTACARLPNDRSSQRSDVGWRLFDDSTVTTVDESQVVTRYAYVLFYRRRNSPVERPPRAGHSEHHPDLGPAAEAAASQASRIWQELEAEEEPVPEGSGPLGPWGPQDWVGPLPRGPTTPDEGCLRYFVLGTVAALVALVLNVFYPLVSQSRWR
Outline: (§1)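 HEK293T lysate, 495 µg per sample in Tris/CHAPS/IGEPAL buffer with protease inhibitors, was treated in triplicate with fragment at 200 µM or vehicle for 3 h and then with Biotin-Ahx-Ub-VS at 0.5 µM final for 1 h. Labelled DUBs were NeutrAvidin-enriched, digested with LysC and trypsin, and run by diaPASEF LC-MS/MS. Spectronaut label-free quantities were global-median-normalised, and values are average log2 fragment/vehicle ratios by unpaired t-test on proteins with ≥2 unique peptides.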

USP22 = target: T2, USP22 (UniProt Q9UPT9)
T2 sequence (whole entry): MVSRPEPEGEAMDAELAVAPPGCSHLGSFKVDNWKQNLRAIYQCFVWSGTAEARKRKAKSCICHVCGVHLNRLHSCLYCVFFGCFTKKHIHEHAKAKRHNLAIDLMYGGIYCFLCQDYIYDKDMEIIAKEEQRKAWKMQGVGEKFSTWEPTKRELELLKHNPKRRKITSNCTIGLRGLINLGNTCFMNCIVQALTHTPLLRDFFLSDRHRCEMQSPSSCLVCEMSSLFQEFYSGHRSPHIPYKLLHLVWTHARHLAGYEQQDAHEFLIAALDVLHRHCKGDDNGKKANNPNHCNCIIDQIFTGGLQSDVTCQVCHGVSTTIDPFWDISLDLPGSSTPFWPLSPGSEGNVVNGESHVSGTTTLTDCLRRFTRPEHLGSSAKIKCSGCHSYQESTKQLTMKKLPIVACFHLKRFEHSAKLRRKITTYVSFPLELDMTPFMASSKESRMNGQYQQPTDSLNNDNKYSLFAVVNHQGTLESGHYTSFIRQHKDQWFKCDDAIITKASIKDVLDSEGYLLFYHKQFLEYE
Outline: as §1

USP24 = USP24 (UniProt Q9UPU5)
Outline: as §1

USP25 = target: T3, USP25 (UniProt Q9UHP3)
T3 sequence (whole entry): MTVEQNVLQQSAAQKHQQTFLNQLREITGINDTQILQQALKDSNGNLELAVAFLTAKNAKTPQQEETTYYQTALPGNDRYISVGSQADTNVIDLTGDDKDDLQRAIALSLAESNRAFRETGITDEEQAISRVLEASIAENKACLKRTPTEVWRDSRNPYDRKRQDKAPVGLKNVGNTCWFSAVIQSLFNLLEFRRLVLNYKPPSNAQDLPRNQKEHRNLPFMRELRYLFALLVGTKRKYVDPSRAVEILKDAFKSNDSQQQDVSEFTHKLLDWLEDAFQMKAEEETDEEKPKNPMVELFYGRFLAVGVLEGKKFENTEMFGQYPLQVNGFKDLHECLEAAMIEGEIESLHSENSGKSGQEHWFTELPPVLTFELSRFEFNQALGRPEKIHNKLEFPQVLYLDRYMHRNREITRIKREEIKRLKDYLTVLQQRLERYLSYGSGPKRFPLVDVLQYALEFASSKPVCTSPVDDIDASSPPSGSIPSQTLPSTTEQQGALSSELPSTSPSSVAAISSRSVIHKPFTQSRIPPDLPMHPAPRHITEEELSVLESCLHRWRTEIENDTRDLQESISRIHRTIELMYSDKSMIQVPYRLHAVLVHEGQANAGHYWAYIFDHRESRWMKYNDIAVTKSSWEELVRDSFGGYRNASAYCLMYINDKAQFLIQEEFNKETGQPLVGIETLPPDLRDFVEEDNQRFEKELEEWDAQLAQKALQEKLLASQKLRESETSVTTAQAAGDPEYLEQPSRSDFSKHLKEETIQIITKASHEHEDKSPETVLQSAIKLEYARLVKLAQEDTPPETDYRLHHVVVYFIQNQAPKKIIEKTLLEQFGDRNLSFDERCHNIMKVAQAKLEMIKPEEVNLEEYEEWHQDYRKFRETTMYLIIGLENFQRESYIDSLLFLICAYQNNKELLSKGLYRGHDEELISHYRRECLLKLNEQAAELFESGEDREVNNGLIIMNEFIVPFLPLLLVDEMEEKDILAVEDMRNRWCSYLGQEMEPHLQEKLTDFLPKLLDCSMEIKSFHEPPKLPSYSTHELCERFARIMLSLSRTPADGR
Outline: as §1

USP28 = target: T4, USP28 (UniProt Q96RU2)
T4 sequence (whole entry): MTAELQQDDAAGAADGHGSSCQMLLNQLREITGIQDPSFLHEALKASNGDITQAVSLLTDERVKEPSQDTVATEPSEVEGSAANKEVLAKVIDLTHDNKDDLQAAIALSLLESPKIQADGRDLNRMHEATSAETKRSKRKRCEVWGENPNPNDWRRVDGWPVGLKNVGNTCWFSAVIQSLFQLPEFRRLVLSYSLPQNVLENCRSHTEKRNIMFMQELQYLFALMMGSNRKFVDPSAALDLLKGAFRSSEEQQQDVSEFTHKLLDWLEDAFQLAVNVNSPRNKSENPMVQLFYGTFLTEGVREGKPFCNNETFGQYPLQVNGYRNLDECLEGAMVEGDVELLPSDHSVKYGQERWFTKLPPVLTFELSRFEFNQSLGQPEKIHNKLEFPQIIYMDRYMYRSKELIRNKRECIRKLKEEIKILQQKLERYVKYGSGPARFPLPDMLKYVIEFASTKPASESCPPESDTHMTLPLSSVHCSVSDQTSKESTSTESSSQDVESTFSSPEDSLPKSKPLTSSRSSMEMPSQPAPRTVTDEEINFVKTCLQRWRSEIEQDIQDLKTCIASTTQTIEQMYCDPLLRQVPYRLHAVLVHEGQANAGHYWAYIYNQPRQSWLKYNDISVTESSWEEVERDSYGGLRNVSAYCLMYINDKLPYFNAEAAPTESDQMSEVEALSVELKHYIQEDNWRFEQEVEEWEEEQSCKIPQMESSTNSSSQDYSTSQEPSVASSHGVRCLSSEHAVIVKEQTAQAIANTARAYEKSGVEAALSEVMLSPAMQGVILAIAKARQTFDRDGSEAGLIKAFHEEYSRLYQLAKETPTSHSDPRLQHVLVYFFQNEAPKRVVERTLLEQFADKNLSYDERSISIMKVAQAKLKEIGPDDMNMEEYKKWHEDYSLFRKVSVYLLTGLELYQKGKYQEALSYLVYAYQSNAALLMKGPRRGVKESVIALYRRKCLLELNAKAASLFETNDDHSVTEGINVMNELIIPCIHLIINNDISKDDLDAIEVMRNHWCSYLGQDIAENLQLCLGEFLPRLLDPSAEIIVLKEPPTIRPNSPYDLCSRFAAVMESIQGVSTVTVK
Outline: as §1

Measured: log2 ratio of Biotin-Ahx-Ub-VS probe labelling

Chain of USP24 (Q9UPU5 whole entry): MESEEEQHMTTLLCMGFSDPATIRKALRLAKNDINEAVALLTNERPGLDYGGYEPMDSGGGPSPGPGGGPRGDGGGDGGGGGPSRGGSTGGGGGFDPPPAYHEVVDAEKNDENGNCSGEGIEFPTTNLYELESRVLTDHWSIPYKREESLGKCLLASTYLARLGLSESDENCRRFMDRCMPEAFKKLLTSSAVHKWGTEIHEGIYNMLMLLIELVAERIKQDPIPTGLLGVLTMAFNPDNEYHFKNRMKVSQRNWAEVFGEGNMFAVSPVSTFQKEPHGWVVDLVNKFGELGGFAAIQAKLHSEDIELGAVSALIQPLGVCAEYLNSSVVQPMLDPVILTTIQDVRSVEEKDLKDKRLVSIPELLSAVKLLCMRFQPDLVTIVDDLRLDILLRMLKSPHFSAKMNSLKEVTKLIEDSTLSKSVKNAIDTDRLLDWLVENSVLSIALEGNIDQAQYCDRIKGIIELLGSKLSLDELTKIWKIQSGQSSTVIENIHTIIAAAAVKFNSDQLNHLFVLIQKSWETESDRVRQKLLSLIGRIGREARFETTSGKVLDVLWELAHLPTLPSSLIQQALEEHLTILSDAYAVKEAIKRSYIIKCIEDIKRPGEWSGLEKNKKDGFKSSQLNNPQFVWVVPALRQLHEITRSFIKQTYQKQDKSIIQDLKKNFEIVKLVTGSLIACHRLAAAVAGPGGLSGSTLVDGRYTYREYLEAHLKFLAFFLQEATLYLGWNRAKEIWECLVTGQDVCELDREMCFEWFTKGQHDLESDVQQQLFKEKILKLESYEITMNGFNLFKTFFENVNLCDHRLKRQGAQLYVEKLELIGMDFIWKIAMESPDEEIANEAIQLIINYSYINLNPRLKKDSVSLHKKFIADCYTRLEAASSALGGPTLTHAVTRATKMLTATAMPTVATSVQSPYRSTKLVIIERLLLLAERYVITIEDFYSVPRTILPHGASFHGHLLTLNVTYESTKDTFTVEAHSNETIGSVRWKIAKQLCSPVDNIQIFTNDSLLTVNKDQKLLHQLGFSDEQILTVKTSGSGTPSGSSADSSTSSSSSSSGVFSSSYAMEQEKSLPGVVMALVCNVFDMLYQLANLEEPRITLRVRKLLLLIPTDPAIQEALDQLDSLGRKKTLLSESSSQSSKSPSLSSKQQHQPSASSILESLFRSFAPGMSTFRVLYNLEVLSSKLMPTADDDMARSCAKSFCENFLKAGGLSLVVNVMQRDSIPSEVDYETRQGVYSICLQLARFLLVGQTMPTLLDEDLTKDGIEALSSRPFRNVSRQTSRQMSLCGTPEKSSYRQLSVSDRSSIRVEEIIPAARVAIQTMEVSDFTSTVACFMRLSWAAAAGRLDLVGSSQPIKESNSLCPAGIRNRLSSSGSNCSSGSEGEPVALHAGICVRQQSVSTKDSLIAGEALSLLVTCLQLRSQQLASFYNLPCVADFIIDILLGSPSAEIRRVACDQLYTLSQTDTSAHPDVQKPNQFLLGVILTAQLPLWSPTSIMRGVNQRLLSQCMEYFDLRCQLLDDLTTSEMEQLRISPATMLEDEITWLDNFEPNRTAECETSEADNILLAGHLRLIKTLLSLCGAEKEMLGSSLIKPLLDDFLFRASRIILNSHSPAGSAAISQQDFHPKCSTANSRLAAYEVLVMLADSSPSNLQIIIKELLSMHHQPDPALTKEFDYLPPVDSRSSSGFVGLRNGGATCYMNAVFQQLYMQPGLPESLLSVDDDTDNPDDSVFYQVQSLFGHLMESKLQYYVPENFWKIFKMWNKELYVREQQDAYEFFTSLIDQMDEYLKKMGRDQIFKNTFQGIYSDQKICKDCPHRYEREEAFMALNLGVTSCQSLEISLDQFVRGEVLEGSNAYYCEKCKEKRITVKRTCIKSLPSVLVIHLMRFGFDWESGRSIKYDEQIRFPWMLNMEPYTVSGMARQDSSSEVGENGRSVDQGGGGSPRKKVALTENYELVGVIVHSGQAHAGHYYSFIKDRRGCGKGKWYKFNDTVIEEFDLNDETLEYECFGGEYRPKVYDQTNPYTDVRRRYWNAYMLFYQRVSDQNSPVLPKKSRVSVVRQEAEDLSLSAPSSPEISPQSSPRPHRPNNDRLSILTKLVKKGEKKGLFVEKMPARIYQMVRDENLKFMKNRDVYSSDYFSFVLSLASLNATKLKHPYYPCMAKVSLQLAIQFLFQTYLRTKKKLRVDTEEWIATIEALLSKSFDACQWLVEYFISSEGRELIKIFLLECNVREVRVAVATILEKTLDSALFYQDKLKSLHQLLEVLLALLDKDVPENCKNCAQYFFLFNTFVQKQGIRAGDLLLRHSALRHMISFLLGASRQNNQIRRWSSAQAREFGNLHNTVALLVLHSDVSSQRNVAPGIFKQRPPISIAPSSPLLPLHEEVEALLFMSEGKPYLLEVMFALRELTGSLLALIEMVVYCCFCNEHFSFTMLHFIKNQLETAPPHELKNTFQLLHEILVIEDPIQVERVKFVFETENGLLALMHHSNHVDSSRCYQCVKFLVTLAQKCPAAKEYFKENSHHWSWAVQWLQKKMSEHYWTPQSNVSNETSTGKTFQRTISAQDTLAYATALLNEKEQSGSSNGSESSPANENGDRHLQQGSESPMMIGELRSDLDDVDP

CC(=O)C1CCCCN1C(=O)CCl (stereo not given)
inactive: USP19 -0.14 | USP22 0.0806 | USP24 0.0726 | USP25 0.106 | USP28 -0.2
